Common to all, as to design: scale not given: direction of the effect not stated beside the values
The target in assay [1] is Protein translocase subunit SecA (Escherichia coli (strain K12)) (UniProt P10408). Briefly: Assay to Identify E. coli SecA ATPase Inhibitors. In kind it is functional. The following applies: 30 µM.
The target in assay [2] is T1, Ubiquitin-activating enzyme e1, putative (Leishmania donovani (strain BPK282A1)) (UniProt E9BSI1).
T1 sequence (whole entry): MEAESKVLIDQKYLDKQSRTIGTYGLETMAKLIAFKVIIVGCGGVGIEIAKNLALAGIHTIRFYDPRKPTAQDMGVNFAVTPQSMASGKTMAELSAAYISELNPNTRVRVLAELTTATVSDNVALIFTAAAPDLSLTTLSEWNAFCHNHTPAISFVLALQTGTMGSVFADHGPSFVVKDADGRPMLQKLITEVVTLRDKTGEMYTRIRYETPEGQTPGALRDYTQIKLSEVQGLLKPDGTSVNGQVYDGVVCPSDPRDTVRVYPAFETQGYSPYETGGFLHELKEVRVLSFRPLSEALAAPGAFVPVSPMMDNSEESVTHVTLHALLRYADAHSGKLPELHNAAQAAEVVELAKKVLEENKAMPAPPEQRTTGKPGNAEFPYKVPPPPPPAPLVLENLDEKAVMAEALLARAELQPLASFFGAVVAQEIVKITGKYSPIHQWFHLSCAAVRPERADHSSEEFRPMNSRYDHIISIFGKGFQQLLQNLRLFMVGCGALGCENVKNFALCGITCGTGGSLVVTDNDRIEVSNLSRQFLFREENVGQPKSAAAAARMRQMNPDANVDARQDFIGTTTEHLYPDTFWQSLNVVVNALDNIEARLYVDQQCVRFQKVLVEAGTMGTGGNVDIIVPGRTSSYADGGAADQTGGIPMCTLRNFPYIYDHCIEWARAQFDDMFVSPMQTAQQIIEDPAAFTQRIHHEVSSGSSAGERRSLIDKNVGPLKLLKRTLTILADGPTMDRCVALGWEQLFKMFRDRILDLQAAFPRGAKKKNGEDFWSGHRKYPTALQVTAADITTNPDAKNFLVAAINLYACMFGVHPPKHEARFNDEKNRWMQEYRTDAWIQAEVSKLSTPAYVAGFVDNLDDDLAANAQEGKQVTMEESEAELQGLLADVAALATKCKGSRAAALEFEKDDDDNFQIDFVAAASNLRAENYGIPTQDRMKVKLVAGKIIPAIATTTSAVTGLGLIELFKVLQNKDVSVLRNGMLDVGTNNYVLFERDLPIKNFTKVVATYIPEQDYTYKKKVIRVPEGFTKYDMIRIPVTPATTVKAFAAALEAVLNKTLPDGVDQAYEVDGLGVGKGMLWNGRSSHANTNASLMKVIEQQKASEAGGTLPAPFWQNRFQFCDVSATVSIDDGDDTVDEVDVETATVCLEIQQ
Briefly: Leishmania donovani Ubiquitin Activating Enzyme (LdE1). In kind it is functional. The settings on record: 30 µM.

For assay [3], the target named is AMP-activated protein kinase, AMPK (Homo sapiens) (UniProt P54646+O43741+P54619+Q9UGJ0+Q9Y478+Q13131+Q9UGI9). Briefly: AMP-dependent Kinase enzyme assay. An in vitro enzyme assay that detects ADP turnover that is directly proportional to AMPK activity. This uses naive AMPK that is activated during the assay with MK-8722. In kind it is functional. The settings on record: 30 µM.

Assay [4] concerns the target Sialic acid-binding Ig-like lectin 9 (Homo sapiens) (UniProt Q9Y336). Briefly: Hs-Siglec9 ALPHAscreen SOP 20170721. The following applies: 10 µM. (In general: In Alpha technology, singlet oxygen from a donor bead excites a nearby acceptor bead.)
The subject of another assay is Trypanosoma cruzi. Briefly: Trypanosoma cruzi phosphomannomutase and mannose-1-phosphate guanylyltransferase assay. The following applies: 10 µM. The class given is functional.
Assay [5] addresses T2, Arginase-2, mitochondrial (Homo sapiens) (UniProt P78540).
T2 sequence (whole entry): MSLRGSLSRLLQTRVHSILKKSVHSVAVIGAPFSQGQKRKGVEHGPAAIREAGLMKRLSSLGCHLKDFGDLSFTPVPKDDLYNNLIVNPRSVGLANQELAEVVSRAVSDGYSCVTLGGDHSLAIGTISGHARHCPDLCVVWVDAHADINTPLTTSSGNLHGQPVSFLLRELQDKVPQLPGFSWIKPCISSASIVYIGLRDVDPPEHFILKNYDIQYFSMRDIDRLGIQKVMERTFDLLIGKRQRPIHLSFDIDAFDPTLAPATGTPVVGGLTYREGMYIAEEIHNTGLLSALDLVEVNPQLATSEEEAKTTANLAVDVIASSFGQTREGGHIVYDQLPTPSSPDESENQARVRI
Briefly: in vitro enzyme assay to detect the production of urea directly proportional to the activity of Arginase II. Further: in the data most compounds retested in dose-response had high values. The following applies: 33.3 µM. The class given is functional.

Assay [6] addresses T3, Proteasome subunit beta (Trypanosoma cruzi) (UniProt O96673).
T3 sequence (whole entry): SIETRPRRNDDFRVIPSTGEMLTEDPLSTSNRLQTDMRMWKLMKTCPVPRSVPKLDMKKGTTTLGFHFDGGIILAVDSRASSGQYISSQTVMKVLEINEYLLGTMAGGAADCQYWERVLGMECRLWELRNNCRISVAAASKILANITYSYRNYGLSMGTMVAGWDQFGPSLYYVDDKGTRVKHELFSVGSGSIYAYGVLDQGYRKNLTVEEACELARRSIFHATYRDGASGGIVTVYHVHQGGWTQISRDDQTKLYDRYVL
Briefly: Trypanosoma cruzi proteasome chymotrypsin-like activity (TcProtChymo) assay. Further: in the data most compounds retested in dose-response had high values. The settings on record: 9.37 µM. In kind it is functional.

For another assay, the species on record is Homo sapiens. Briefly: To identify inhibition of the IFN signalling (Jak-Stat) pathway via expression of an eGFP reporter gene under the control of an IFN-stimulated response element (ISRE) containing MxA promoter. In kind it is functional. The settings on record: 30 µM.
For assay [7], the target named is T4, Tyrosyl-tRNA synthetase, putative (Trypanosoma cruzi (strain CL Brener)) (UniProt Q4DSP6).
T4 sequence (whole entry): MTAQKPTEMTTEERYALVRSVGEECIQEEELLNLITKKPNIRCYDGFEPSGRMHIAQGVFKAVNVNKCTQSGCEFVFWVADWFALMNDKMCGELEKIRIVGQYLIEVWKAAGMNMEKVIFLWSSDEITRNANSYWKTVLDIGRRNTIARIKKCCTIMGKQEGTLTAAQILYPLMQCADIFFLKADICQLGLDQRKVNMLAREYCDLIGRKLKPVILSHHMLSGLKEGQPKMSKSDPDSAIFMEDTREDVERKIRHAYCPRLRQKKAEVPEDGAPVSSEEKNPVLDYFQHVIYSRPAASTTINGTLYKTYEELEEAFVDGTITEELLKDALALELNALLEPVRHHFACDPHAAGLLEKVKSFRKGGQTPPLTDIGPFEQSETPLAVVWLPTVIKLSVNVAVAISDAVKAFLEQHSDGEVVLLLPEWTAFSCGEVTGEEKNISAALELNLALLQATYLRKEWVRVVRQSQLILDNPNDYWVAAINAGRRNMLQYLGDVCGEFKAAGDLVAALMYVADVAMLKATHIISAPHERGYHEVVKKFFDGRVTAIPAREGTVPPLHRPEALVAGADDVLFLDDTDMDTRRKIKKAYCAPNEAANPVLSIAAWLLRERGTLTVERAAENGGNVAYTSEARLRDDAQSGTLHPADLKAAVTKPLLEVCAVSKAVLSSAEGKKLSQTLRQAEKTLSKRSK
Briefly: Trypanosoma cruzi tyrosyl tRNA synthetase (TcYRS) _High Tyrosine SOP. Further: in the data most compounds retested in dose-response had high values. In kind it is functional. The settings on record: 30 µM.

Assay [8] concerns the target T4, Tyrosyl-tRNA synthetase, putative (Trypanosoma cruzi (strain CL Brener)). Briefly: Trypanosoma cruzi tyrosyl tRNA synthetase (TcYRS) SOP. The class given is functional. The following applies: 30 µM.
The target of assay [9] is Chromo domain-containing protein 1 (Saccharomyces cerevisiae (strain ATCC 204508 / S288c) (Baker's yeast)) (UniProt P32657). Briefly: ScCHD-1 Enzyme Inhibition Assay. Further: in the data most compounds retested in dose-response had high values. In kind it is functional. The following applies: 30 µM.
Chromo domain-containing protein 1 (Saccharomyces cerevisiae (strain ATCC 204508 / S288c) (Baker's yeast)), sequence (P32657 whole entry, the tested form may be a part): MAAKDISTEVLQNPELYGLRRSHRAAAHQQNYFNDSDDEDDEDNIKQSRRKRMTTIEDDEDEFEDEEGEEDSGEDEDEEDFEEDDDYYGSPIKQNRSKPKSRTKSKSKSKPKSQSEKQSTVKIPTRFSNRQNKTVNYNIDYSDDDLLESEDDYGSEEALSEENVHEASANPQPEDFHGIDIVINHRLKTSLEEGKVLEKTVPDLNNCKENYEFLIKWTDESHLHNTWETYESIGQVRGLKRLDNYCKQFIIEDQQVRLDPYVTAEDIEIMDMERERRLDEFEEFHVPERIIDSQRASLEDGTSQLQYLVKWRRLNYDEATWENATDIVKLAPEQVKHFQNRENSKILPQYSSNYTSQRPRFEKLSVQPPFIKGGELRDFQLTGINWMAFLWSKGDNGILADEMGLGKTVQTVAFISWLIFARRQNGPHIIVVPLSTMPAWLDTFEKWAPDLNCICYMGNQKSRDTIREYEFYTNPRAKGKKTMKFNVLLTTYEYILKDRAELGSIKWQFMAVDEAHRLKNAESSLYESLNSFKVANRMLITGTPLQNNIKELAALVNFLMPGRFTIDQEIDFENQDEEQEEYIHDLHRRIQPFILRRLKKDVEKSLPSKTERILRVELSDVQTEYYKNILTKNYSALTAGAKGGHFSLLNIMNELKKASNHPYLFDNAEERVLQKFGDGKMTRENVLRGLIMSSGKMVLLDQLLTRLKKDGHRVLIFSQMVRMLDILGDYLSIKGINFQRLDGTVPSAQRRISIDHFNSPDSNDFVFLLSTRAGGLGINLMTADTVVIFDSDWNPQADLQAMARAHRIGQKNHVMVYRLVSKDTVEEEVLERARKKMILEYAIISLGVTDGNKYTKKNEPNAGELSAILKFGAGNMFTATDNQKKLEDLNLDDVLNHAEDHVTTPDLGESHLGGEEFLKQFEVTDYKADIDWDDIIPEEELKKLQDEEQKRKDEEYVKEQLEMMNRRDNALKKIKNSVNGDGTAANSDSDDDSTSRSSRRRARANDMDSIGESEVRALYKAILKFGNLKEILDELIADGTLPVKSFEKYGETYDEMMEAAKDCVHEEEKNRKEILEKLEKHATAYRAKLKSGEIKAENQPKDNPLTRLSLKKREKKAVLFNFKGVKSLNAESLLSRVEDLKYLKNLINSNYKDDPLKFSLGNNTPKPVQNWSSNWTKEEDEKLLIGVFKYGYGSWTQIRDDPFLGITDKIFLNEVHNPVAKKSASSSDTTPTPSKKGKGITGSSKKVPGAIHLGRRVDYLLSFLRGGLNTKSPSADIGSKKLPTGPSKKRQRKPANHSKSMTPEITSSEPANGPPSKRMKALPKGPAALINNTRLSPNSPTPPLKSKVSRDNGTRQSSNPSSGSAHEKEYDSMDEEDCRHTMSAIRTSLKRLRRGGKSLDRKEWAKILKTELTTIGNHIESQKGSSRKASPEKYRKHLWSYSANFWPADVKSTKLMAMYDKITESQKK

For some of these results: Potency and affinity values are given separately.

Protein translocase subunit SecA (Escherichia coli (strain K12)), sequence (P10408 whole entry): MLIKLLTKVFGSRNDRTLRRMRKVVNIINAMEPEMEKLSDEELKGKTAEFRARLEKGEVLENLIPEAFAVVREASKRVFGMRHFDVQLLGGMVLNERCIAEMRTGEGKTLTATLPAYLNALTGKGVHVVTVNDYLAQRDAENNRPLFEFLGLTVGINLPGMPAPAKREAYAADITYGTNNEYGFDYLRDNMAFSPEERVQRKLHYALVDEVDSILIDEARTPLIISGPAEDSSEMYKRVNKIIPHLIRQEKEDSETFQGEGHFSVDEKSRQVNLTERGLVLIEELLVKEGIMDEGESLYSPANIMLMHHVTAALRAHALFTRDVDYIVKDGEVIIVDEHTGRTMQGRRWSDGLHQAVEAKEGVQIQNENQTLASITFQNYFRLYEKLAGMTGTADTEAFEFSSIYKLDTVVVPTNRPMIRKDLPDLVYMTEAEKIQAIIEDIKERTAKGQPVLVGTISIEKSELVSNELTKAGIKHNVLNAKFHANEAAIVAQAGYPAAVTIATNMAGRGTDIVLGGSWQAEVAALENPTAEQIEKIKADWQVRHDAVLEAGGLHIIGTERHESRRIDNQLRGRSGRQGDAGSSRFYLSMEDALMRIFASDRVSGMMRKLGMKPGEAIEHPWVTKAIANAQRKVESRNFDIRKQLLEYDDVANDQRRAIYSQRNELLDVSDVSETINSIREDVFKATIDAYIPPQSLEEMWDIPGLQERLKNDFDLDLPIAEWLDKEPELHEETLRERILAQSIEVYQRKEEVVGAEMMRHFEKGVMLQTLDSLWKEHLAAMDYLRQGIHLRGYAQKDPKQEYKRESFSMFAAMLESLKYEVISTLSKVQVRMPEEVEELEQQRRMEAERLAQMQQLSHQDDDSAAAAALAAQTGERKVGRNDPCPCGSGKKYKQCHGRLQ
Sialic acid-binding Ig-like lectin 9 (Homo sapiens), sequence (Q9Y336 whole entry): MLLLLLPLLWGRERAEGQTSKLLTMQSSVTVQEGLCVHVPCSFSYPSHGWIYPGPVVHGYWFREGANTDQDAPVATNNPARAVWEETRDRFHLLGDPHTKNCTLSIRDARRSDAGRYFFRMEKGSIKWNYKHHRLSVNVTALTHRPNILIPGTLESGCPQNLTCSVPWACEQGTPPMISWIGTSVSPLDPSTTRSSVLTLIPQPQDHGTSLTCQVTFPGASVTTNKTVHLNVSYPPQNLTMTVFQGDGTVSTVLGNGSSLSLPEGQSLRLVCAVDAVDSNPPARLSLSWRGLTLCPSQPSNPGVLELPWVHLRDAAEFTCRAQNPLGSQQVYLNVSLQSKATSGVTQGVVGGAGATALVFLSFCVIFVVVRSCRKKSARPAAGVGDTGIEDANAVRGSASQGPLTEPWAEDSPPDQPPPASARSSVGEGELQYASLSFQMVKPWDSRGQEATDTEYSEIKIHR

As to `CS(=O)(=O)c1ccc(CNC(=O)N2CCC(c3ccccc3)CC2)cc1`, the Percent Effect was -1.75% in [1]; 7.59% in assay [2]; 0.598% in assay [3]; -2.13% in assay [4]; -5.76% in the assay on Trypanosoma cruzi; 3.42% in [5]. The Percent Effect in assay [6] was 5%; in the assay filed under Homo sapiens it was 8.31%; in assay [7], -3.45%; in assay [8], 1.27%; in assay [9] it was -6.29%.

With `CCN(CC1CN(Cc2ncc[nH]2)CCO1)c1cccnn1` (stereo unspecified), the Percent Effect in assay [1] was -4.66%; in assay [2], 8%; in assay [3] it was -8.56%; in [4] it was 6.93%; with Trypanosoma cruzi, 1.46%; in assay [5], 5.21%. The Percent Effect in assay [6] was 16.2%; in the assay filed under Homo sapiens it was 6.04%; in [7], 4.92%; in assay [8], 8.64%; in [9], -4.63%.

Turning to `CCn1cnnc1C1CCN(C(=O)COc2ccccc2)CC1`, the Percent Effect was -7.35% in [1]; 13% in assay [2]; -3.46% in [3]; -2.33% in assay [4]; 4.6% in the assay on Trypanosoma cruzi; -0.21% in assay [5]. For the same compound, the Percent Effect in [6] is 5.74%; in the assay filed under Homo sapiens, 7.87%; in [7], 4.76%; in [8] it was 11.8%; in assay [9], -22.2%.

For `CS(=O)(=O)NC[C@@H]1OC[C@H]2CN(C(=O)c3ccc[nH]3)CC[C@H]21`, the Percent Effect in [1] was -1.96%; in [2], -187%; in assay [3] it was 4.44%; in assay [4], 3.67%; in the assay with Trypanosoma cruzi it was -18.5%; in assay [5], -44.3%. The Percent Effect was 10.6% in [6]; -0.978% in the assay filed under Homo sapiens; -265% in assay [7]; -628% in assay [8]; -2.84% in assay [9].

Turning to `CC(C)(C)c1cnc(CN2CCC[C@H]2CO)o1`, the Percent Effect in assay [1] is -1.75%; in [2] it was -5.2%; in [3] it was 4.08%; in assay [4], 12.3%; with Trypanosoma cruzi, 5.62%; in assay [5], -0.712%. The Percent Effect is -1.01% in [6]; -3.74% in the assay filed under Homo sapiens; 7.77% in assay [7]; 9.76% in assay [8]; -5.64% in assay [9].

As for `Cc1nc(C)n(CC2CCCN2CCc2cccs2)n1` (stereo unspecified), the Percent Effect was -2.28% in assay [1]; 15.8% in assay [2]; 3.79% in assay [3]; -4.64% in assay [4]; 7.89% in the assay on Trypanosoma cruzi; -2.68% in assay [5]. The Percent Effect in [6] was 25.4%; in the assay listed under Homo sapiens it was 10.2%; in [7] it was 13.2%; in assay [8], -7.32%; in assay [9], -11.4%.

As to `CN(C)Cc1ccnc(C2CCCN2Cc2cc[nH]n2)n1` (stereo unspecified), the Percent Effect in assay [1] is -6.5%; in assay [2] it was -6.76%; in assay [3], 10.3%; in assay [4], -1.81%; in the assay on Trypanosoma cruzi it was -1.78%; in assay [5], -1.16%. The Percent Effect was 6.08% in [6]; -0.845% in the assay listed under Homo sapiens; 3.23% in assay [7]; 3.9% in assay [8]; 1.51% in assay [9].

Turning to `CC1CN(C(=O)NCCCn2cncn2)CCO1` (stereo unspecified), the Percent Effect in assay [1] is -2.77%; in assay [2] it was 7.89%; in [3], 1.46%; in assay [4], 3.56%; with Trypanosoma cruzi it was -2.82%; in assay [5], 5.75%. Besides, the Percent Effect in assay [6] was 2.84%; in the assay listed under Homo sapiens it was -1.05%; in assay [7] it was 5.39%; in assay [8], 7.32%; in assay [9] it was -1.67%.

For `O=C(NCCN1CCCCC1)c1nc(-c2ccc3cc[nH]c3c2)no1`, the Percent Effect in assay [1] is -1.02%; in [2] it was 25.3%; in assay [3] it was -7.25%; in [4], 3.61%; with Trypanosoma cruzi, 4.71%; in assay [5] it was -4.75%. The Percent Effect in [6] is 20.5%; in the assay listed under Homo sapiens it was -13.4%; in assay [7], 4.23%; in [8], 12.8%; in [9], -6.27%.

For the compound `COCCN1CCN(CCS(=O)(=O)C(F)(F)F)CC1C` (stereo unspecified), the Percent Effect was -3.49% in assay [1]; 8.11% in [2]; -8.33% in assay [3]; 4.35% in assay [4]; -3.62% in the assay on Trypanosoma cruzi; -4.25% in [5]. For the same compound, the Percent Effect in [6] was determined as 0.179%; in the assay listed under Homo sapiens, 25.8%; in assay [7], 2.97%; in [8], 11%; in [9], 9.67%.

Take `O=S(=O)(Nc1cnn(C2CCOCC2)c1)c1c(F)cccc1F`: the Percent Effect in [1] was 1.19%; in [2], -2.6%; in assay [3], -13.6%; in assay [4], 5.79%; in the assay on Trypanosoma cruzi it was -2.66%; in assay [5], -1.94%. Moreover, the Percent Effect is 10.4% in assay [6]; 5.2% in the assay filed under Homo sapiens; 2.12% in assay [7]; 1.28% in [8]; -4.35% in [9].
